# Legend:
# Conditions in all cases: concentration: 1 μM, replicates: in singlicate; n = 1
# MAP3K15 = tested on: MAP3K15
# MAP3K1 = tested on: MAP3K1
# MAP3K2 = tested on: MAP3K2
# MAP3K3 = tested on: MAP3K3
# MAP3K4 = tested on: MAP3K4
# MAP4K2 = tested on: MAP4K2
# MAP4K3 = tested on: MAP4K3
# MAP4K4 = tested on: MAP4K4
# MAP4K5 = tested on: MAP4K5
# MAPKAPK2 = tested on: MAPKAPK2
# 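Further: KINOMEscan kinase panel screen.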
SMILES,%Inh (MAP3K15) [%],%Inh (MAP3K1) [%],%Inh (MAP3K2) [%],%Inh (MAP3K3) [%],%Inh (MAP3K4) [%],%Inh (MAP4K2) [%],%Inh (MAP4K3) [%],%Inh (MAP4K4) [%],%Inh (MAP4K5) [%],%Inh (MAPKAPK2) [%]
COc1cc(Nc2nccc(N3CCC(NS(=O)(=O)c4ccc(NC(C)=O)cc4)CC3)n2)cc(OC)c1OC [GSK1379825],0,11,18,0,31,0,40,68,53,0
Cc1ccc(O)cc1Nc1ccnc2ccc(C(C)(C)C)cc12 [GW856805],26,27,32,31,23,43,0,0,4,0
Cc1ccc(NC(=O)c2cccc(N3CCCCC3)c2)cc1-c1ccc(C(=O)NCC2CC2)cc1 [GSK1917008],11,17,0,0,28,5,80,16,22,18
c1ccc(Oc2ccc(Nc3ccnc4cc(-c5ccc(CN6CCCCC6)o5)ccc34)cc2)nc1 [GW567143],18,8,0,0,0,0,0,13,81,3
CNc1nccc(-c2ccc3c(N)n[nH]c3c2)n1 [GSK2206003],0,14,0,0,0,54,0,13,0,0
CN(c1ccc(NC(=O)N2CCN(CCCN3CCOCC3)CC2)cc1)c1ccnc(Nc2ccc(CS(C)(=O)=O)cc2)n1.Cl [GW830899],0,0,0,8,15,0,18,7,30,0
CN(c1ccc(NC(=O)Nc2cccc(Cl)c2)cc1)c1ccnc(N)n1.Cl [GW830707],0,0,0,23,0,10,0,0,16,0
COc1cccc(CC(=O)N2CCc3cc(-c4cn(C)c5ncnc(N)c45)ccc32)c1 [GSK2608899],13,20,82,49,77,38,78,0,84,21
Cc1ccc(NC(=O)c2ccnc(N3CCCCC3)c2)cc1-c1ccc(C(=O)NCC2CC2)cc1 [GW775610],0,0,0,0,0,0,11,0,26,12
O=C1NC(=O)C(c2ccccc2Cl)=C1Nc1cccc(Cl)c1 [SB-342409],0,10,1,3,3,0,5,0,0,37
COc1cccc2c(-c3ccncc3)c(-c3ccc(F)cc3)nn12 [GW468513],0,5,3,0,6,0,0,33,2,13
CN(c1ccc(F)c(NC(=O)c2cccc(OC(C)(C)C#N)c2Cl)c1)c1ccc2nc(NC(=O)C3CC3)sc2n1,0,0,0,15,0,0,0,75,0,0
CN(C)c1ncnc2nc[nH]c12 [SKF-31736],37,11,16,0,0,0,0,0,0,0
CN(C)CCOc1ccc(-c2cc(-c3ccc(Cl)c(O)c3)c(-c3ccncc3)[nH]2)cc1.Cl.Cl [SB-684387],50,0,0,0,17,27,0,22,3,12
O=C(Nc1c(F)cccc1F)c1cc(C(=O)c2ccccc2F)c[nH]1 [GSK1326180],0,0,0,0,42,0,0,19,0,8
NCCC(NC(=O)c1cc(Br)c(-c2ccnc3[nH]ccc23)s1)c1ccccc1.O=C(O)C(F)(F)F.O=C(O)C(F)(F)F (centres unmarked) [GSK1307810],65,16,38,2,0,23,15,45,0,0
COc1cc(Nc2ccnc3cc(-c4ccncc4)ccc23)cc(OC)c1OC.Cl [GW494610],7,8,25,30,0,13,0,83,55,13
N#Cc1cnc2cc(-c3cnc(CNCCN4CCOCC4)s3)ccc2c1Nc1ccc(Oc2ccccc2)cc1 [GW664114],0,19,65,86,99.2,71,98.9,98.1,99.6,14
CSc1ccc(NC2=C(c3ccc(Cl)cc3)C(=O)NC2=O)cc1 [SB-317658],0,0,1,29,37,12,1,16,17,1
COC(=O)Nc1nc2cc(Oc3ccc(NC(=O)Nc4cccc(SC)c4)cc3)ccc2[nH]1.Cl [GW697999],0,15,1,0,0,0,0,0,0,0
CCn1c(-c2nonc2N)nc2c(-c3ccccc3)ncc(OCCCN)c21.O=C(O)C(F)(F)F.O=C(O)C(F)(F)F [GSK260205],0,17,98.2,97.7,6,3,0,76,5,13
Cc1cc(-c2c(-c3ccc(F)cc3)ncn2CCCN2CCOCC2)nc(N)n1 [SB-222517],0,24,30,0,15,0,5,0,0,0

SMILES,%Inh (MAP3K15) [%],%Inh (MAP3K1) [%],%Inh (MAP3K2) [%],%Inh (MAP3K3) [%],%Inh (MAP3K4) [%],%Inh (MAP4K2) [%],%Inh (MAP4K3) [%],%Inh (MAP4K4) [%],%Inh (MAP4K5) [%],%Inh (MAPKAPK2) [%]
CCn1cnc2c(NCc3ccccc3)ncnc21 [SKF-96418],22,16,14,0,2,0,0,0,0,0
Fc1cc(Cl)ccc1Nc1ccnc2cc(-c3ccc(CN4CCSCC4)o3)ccc12 [GW560106],0,6,0,0,0,0,8,40,50,5
CN(C)CCNS(=O)(=O)c1ccc(-c2ccnc3[nH]ccc23)cc1 [GSK977620],14,11,49,19,0,11,31,20,8,0
Cc1ccccc1CC(=O)N1CCc2cc(-c3cn(C)c4ncnc(N)c34)ccc21 [GSK2603346],20,19,88,62,90,29,97.8,0,88,7
CC(C)c1nc(-c2cccc(NS(=O)(=O)c3c(F)cccc3F)c2)c(-c2ccnc(Nc3ccc(N4CCOCC4)nc3)n2)s1.Cl [GSK1723980],7,13,28,71,28,0,47,0,48,0
Cl.N#CCc1ccc(Nc2nccc(Nc3ccc(Oc4ccccc4)cc3)n2)cc1 [GW639905],21,11,0,0,10,0,0,99.1,100,0
Cl.O=C(Nc1ccc(Oc2ccc3[nH]c(NC(=O)c4ccco4)nc3c2)cc1)Nc1cc(C(F)(F)F)ccc1F [GW683134],0,27,7,0,0,0,17,24,32,93
Nc1ncc(-c2ccc3nccc(-c4ccncc4)c3c2)cc1S(=O)(=O)N1CCCCC1 [GSK1693850],0,9,0,1,14,16,0,5,6,5
Cc1ccc(O)cc1Nc1ccnc2cc(-c3ccc(CN4CCCCC4)o3)ccc12 [GW557777],7,67,29,7,0,29,0,2,3,0
CN(c1ccc2c(c1)nc(NCc1ccccc1)n2C)c1ccnc(Nc2ccc(CS(C)(=O)=O)cc2)n1.Cl [GW811603],13,0,0,56,0,0,33,2,0,0
Cn1cc(-c2ccc3c(c2)CCN3C(=O)Cc2cc(F)cc(F)c2F)c2c(N)ncnc21 [GSK2634140],7,10,87,50,80,0,78,0,81,7
CN1CCN(Cc2ccc(NC(=O)Nc3ccc(N(C)c4ccnc(Nc5ccc(CS(C)(=O)=O)cc5)n4)cc3)cc2)CC1.Cl [GW827654],100,37,59,61,96,67,95.5,95.8,82,0
COc1cccc(-c2nc(-c3ccccc3)[nH]c2-c2ccncc2)c1 [SB-610250],0,16,9,0,0,0,0,1,0,17
CCNC(=O)/C=C/c1n[nH]c2cc(Sc3ccccc3C(=O)NC)ccc12,5,38,20,30,3,30,65,39,24,12
CCNc1nccc(-c2c(-c3ccc(F)cc3)ncn2C2CCN(C)CC2)n1,0,0,0,0,0,0,0,0,0,0
COc1cccc(NC(=O)NCCNc2ccnc(Nc3ccc(F)cc3)n2)c1 [GSK1379879],0,1,0,0,36,0,10,0,0,20
Cn1cc(-c2ccc3c(c2)CCN3C(=O)Cc2cc(F)cc(C(F)(F)F)c2)c2c(N)ncnc21 [GSK2635225],0,3,33,12,41,0,25,0,31,10
CC(C)(C)c1ccc(C(=O)Nc2cn3cc(-n4ccnc4)ccc3n2)cc1,68,12,17,0,15,30,0,6,0,0
CC(=O)Nc1cn2nc(Oc3cccc(NC(=O)c4cccc(C(F)(F)F)c4)c3)ccc2n1,0,0,0,22,19,0,91.7,36,90,0
O=C(Nc1n[nH]c2cc(-c3cccs3)ccc12)C1CC1 [SB-731284],57,52,34,44,0,9,0,13,0,0
Cc1ccc(-c2ccc3occ(-c4ccc(S(C)=O)cc4)c3c2)nn1 (centres unmarked),0,0,0,0,0,0,0,0,0,0
Nc1cccc(-c2ccc3c(N)n[nH]c3c2)c1 [GSK2193613],0,100,0,0,4,91.1,1,19,0,0

SMILES,%Inh (MAP3K15) [%],%Inh (MAP3K1) [%],%Inh (MAP3K2) [%],%Inh (MAP3K3) [%],%Inh (MAP3K4) [%],%Inh (MAP4K2) [%],%Inh (MAP4K3) [%],%Inh (MAP4K4) [%],%Inh (MAP4K5) [%],%Inh (MAPKAPK2) [%]
COc1ccc(NC(=O)c2ccoc2)cc1-c1ccc(C(=O)NCC2CC2)cc1 [GW810437],4,13,9,0,6,10,0,0,7,0
O=C(O)C(F)(F)F.O=c1[nH]ccc2nc(N[C@@H]3CCNC3)nc(Nc3cc(Cl)cc(Cl)c3)c12 [GSK2188764],26,24,81,78,19,99.9,77,94.1,76,31
Cl.Cl.NCC(NC(=O)c1cc(-c2cccnc2)c(-c2ccnc3[nH]ccc23)s1)c1ccccc1 (centres unmarked) [GSK1323434],0,7,3,0,0,41,0,82,0,6
CCOc1nccc(-c2c(-c3ccc(F)cc3)ncn2C2CCNCC2)n1 [SB-249175],57,42,10,7,11,100,0,31,27,0
CS(=O)(=O)c1cccc(CNc2nc(Nc3ccc4c(c3)CCC(=O)N4)ncc2C(F)(F)F)c1,0,0,62,46,81,0,0,41,0,0
Fc1cc(Cl)ccc1Nc1ccnc2cc(-c3ccc(CN4CCOCC4)o3)ccc12 [GW560109],23,38,0,0,0,0,72,25,11,7
COC(=O)Nc1nc2ccc(Oc3ccc(NC(=O)Nc4cc(C(F)(F)F)ccc4F)cc3)cc2[nH]1.Cl [GW654607],0,25,0,0,23,1,0,22,11,29
Cc1cccc(Nc2nc(NCCN)ncc2C(N)=O)c1 [GSK1292139],0,4,62,31,22,98.4,32,83,26,2
Cc1ccc(NC(=O)c2ccc(Cl)c(Cl)c2)cc1-c1ccc(C(=O)Nc2ccncc2)cc1 [GSK1398460],0,8,1,0,45,0,0,1,0,15
Cn1cc(-c2cnc(N)c3c(-c4ccc5c(c4)CCN5C(=O)Cc4ccccc4)csc23)cn1 [GSK2593074],35,4,75,64,82,36,97.6,0,98.8,0
CC(C)c1nc(-c2ccc(F)c(NS(=O)(=O)c3c(F)cccc3F)c2)c(-c2ccnc(Nc3ccc(N4CCOCC4)nc3)n2)s1 [GSK1804250],26,17,13,0,23,8,22,4,58,14
COC(=O)Nc1nc2ccc(Oc3ccc(CC(=O)Nc4cc(C(F)(F)F)ccc4F)cc3)cc2[nH]1 [GW680903],0,0,0,0,8,0,0,0,0,20
COc1cccc(C2=C(Nc3cccc(O)c3)C(=O)NC2=O)c1 [SB-390771],0,0,12,0,38,8,0,4,0,17
COc1ccc(C2=C(Nc3cccc(O)c3)C(=O)NC2=O)cc1 [SB-390766],0,24,0,0,0,0,0,0,0,0
N#CC1(c2cccc(C(=O)Nc3cccc(Oc4ccc5nc(NC(=O)C6CC6)sc5n4)c3)c2)CC1,0,0,22,0,19,0,58,68,50,0
Cc1cccc(Nc2nc(N[C@H]3CCCC[C@H]3N)ncc2C(N)=O)c1.Cl [GSK986310],16,17,84,71,0,98.4,31,74,34,19
Nc1ncc(-c2cn[nH]c2)c2scc(-c3ccc4c(c3)CCN4C(=O)Cc3ccccc3)c12 [GSK2593067],22,24,91,79,86,87,98.9,27,99.6,0
Cc1nn2c(=O)cc(N3CCO[C@H](C)C3)nc2n1Cc1cccc(Cl)c1Cl [GSK2373693],22,66,7,0,4,0,4,17,10,12
CC(C)NCC(Cc1ccccc1)NC(=O)c1cc(Br)c(-c2ccnc3[nH]ccc23)s1.Cl.Cl (centres unmarked) [GSK1383281],0,0,34,0,0,0,0,27,0,0
Cc1cc(-c2ccnc(Nc3cccc(C#N)c3)n2)cc(C)c1O [GSK1440913],0,22,2,1,18,30,18,76,12,0
COc1cc(Nc2nccc(N3CCC(NC(=O)Nc4ccc5c(c4)OCO5)C3)n2)cc(OC)c1OC (centres unmarked) [GSK1379766],0,8,0,0,29,17,0,0,0,0
